Screening results: PubChem BioAssay, National Center for Advancing Translational Sciences (NCATS)
A selection: hits, their analogues and other compounds. The true share with any hit is near 3.8%.
ATXN2 expr inh: reduces ATXN2 reporter expression in HEK-293 cells; HEK-293 ATXN2-luciferase reporter, luminescence, 24 h; Potency, µM (titrated, usually from 57 µM), for inactives: at the highest dose activity change, negative = inhibition, actives largely listed as inhibitors; 360,000 tested, 0.72% active; note: % is set by controls: 0 for no effect and ±100 for the full control effect; nearly all actives have a fitted effect of over 55% in size
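qHTS (up to 57 uM final) was run with 24 h compound exposure of reporter cells at 37 °C. Each well was multiplexed: SteadyGlo luminescence measured ATXN2-luciferase expression after a fluorogenic Gly-Phe-AFC viability readout (25 uM final).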
HepG2 tox: kills HepG2 cells in TGF-b inhibitor counter-screen | 410,000 tested, 0.76% active | Potency, µM (highest dose often 46.1 µM), inactives show top-dose activity change, negative = cytotoxicity, usual class: cytotoxic | AID 588856 | HepG2 CAGA-GFP viability, ATP luminescence, 18 h
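HepG2 CAGA-GFP cells (1000/well, DMEM with 1% FBS) received compound, then TGF-beta at 500 pg/mL final, and were incubated 18 hours at 37 degrees C. Viability was read by CellTiter-Glo luminescence. Media-only wells were set as complete cell-killing and DMSO as no toxicity.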
Nrf2 block: inhibitors of Nrf2 signaling | 360,000 tested, 2.1% active | Potency, µM (doses to about 46 µM), for the others: at the highest dose activity change, negative = inhibition, hits mostly inhibitors | A549 ARE-Fluc reporter, luciferase luminescence, 18-24 h; note: % is set by controls: 0 for no effect and ±100 for the full control effect; nearly all actives have a fitted effect of over 60% in size
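Nrf2 activity is the BugLite luminescence, read 15 min after reagent at room temperature, following CellTiter-Fluor cytotoxicity readout (30 min, 37C). Compound titrations were applied for 18-24 h to 5000 A549 ARE_Fluc cells/well in 5% FBS OPTI-MEM.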
S2 tox: viability counter-screen for ATXN expression inhibitors; Potency, µM (highest dose often 56.7 µM), hits mostly cytotoxic; S2 cells (HEK-293 line with an ATXN2-luciferase reporter) viability, CellTiter-Fluor protease fluorescence, 24 h; 400,000 tested, 0.49% active; AID 651635; note: nearly all actives have a fitted effect of over 40% in size
TGFb inhibitor: inhibitors of TGF-b signaling; 410,000 tested, 1.2% active; HepG2 CAGA-GFP TGF-b/SMAD3 reporter, GFP fluorescence, 18 h; TGF-beta stimulated, 500 pg/mL final; Potency, µM (highest dose often 46.1 µM), without a hit: top-dose activity, negative = inhibition, actives largely listed as inhibitors; note: % is set by controls: 0 for no effect and ±100 for the full control effect; nearly all actives have a fitted effect of over 65% in size
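Per well, imaged GFP fluorescence of HEPG2 CAGA-GFP cells gives the signal; cells get compound, then TGF-beta (500 pg/mL final), 18 h at 37 degrees C; %Activity versus -TGF-beta and +DMSO controls.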
A549 tox: counter-screen for Nrf2 inhibitors: cytotoxicity in A549 cells | A549 ARE-Fluc cells, CellTiter-Fluor viability, 18-24 h | Potency, µM (series often up to 46 µM), for inactives: top-dose activity change, negative = cytotoxicity, actives largely listed as inhibitors | 390,000 tested, 0.16% active; note: % is set by controls: 0 for no effect and ±100 for the full control effect
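A549 ARE-Fluc cells in 5% FBS OPTI-MEM, 5000 cells/well, rested 2 h then exposed to compounds in concentration-response for 18-24 h at 37 °C. Viability by CellTiter-Fluor fluorescence (Ex 405/Em 525) after 30 min; luciferase luminescence (BugLite, 15 min, RT) read afterwards.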
Numbers without * were called inactive; i = inactive; ? = inconclusive; . = not tested or not shown; [ ] = dose if it differs, or a comment. Calls come from the whole dose curve; as a rule, active = well fitted curve in the direction sought with a large enough effect; inconclusive = small, poorly fitted or top-dose-only effect, or another doubt; inactive = no such curve, though single readings can be large; an effect the other way counts as inactive or inconclusive. Potency is the fitted concentration of half-maximal effect.

SMILES	ATXN2 expr inh	HepG2 tox	Nrf2 block	S2 tox	TGFb inhibitor	A549 tox
C[C@@H]1[C@H](c2ccccc2)OCCS(=O)(=O)N1Cc1ccccc1F	.	-20%	.	.	-35%	.
O=C(Nc1ccccc1Cl)C1CCCN(S(=O)(=O)c2cccc3cccnc23)C1 (stereo unspecified)	.	-3%	9%	i	-27%	7%
O=C(NC(Cc1ccccc1)C(=O)O)/C(=C/c1ccc(F)cc1)NC(=O)c1ccccc1 (stereo unspecified)	.	3%	4%	?	-7%	0%
O=C(CCCCn1c(=O)c2ccccc2n(CC(=O)Nc2ccc(F)cc2F)c1=O)NCCc1ccccc1	-1%	-8%	4%	i	-29%	3%
C#CCN(C[C@@H]1[C@@H](OC(=O)NC2CCCC2)[C@@H](OC(=O)NC2CCCC2)Cn2c(=O)ccc(=O)n21)S(=O)(=O)c1ccc(C)cc1	?	-84%	.	11µM*	?	.
COc1cc(OC)cc(-c2cc3nc(C)c(CCC(=O)NCc4ccc(Cl)cc4)c(C)n3n2)c1	?	-36%	10µM*	?	?	6%
CCOc1ccc(N2CC(C(=O)N3CCN(C(=O)c4ccco4)CC3)CC2=O)cc1 (stereo unspecified)	-16%	7%	4%	i	3%	14%
Cc1nn(C)c(C)c1CN(C)C(=O)c1nn2c(c1Br)NC(c1cccs1)CC2C(F)(F)F (stereo unspecified)	2%	12%	8.2µM*	i	3%	1%
CCCCCC(=O)Nc1cccc(C2=NOC3(C2)C[C@@H](C(N)=O)N(C(=O)C2(C)CC2)C3)c1 (stereo partly specified)	6%	0%	8%	i	2%	3%
COc1ccc(NC(=O)C(NC(=O)C2CCC(C)CC2)C(C)C)cc1 (stereo unspecified)	9%	-26%	-5%[9.27 µM]	i	-5%	2%
CCOc1ccc(OCC)c(NS(=O)(=O)c2cc(Br)cc3c2N(C(C)=O)C(C)C3)c1 (stereo unspecified)	0%	-25%	-9%[9.27 µM]	i	?	12%
COc1cccc(NC(=O)CSc2nc3ccccc3c(=O)n2C)c1	.	-20%	15µM*	?	-1%	-10%
COc1ccc(N2CC(C(=O)Nc3ccccc3N3CCCC3)CC2=O)c(OC)c1 (stereo unspecified)	-3%	9%	9%	i	?	-1%
CC(=O)c1ccc(O)c(C(N)=O)c1	3%	.	.	i	.	.
COc1ccc(OC)c2sc(N(CCN(C)C)C(=O)/C=C/c3cccs3)nc12	?	16µM*	-9%	.	?	0%
CCCCN1CCc2nc(Nc3ccc(OC)cc3OC)ncc2C1	1%	5%	.	i	-9%	-1%
O=C(/C=C/Sc1ccccc1)c1ccc(Cl)cc1	?	11µM*	20%	.	8.9µM*	-25%
Cc1ccc(NC(=O)CN2CCc3cc4c(cc3C2C)OCCCO4)cc1C (stereo unspecified)	-11%	-21%	26µM*	i	?	-15%
Cc1cccc(N(C)S(=O)(=O)c2ccc(-c3cc(C)no3)s2)c1	12%	-27%	?	i	11µM*	-13%
C=CCC[C@H](Cc1ccc(F)cc1)C(=O)OC[C@H](Cc1c[nH]c2ccccc12)NC(=O)[C@@H](CC=C)CC(=O)N[C@@H](CO)Cc1ccccc1	16µM*	13µM*	?	18µM*	?	?
CCCOc1ccc(CNC(=O)CCCn2ncn3c(cc4sc(CC)cc43)c2=O)cc1	.	-3%	23µM*	.	?	?
C[C@@H]1[C@H](C)CC[C@]2(C(=O)O)CC[C@]3(C)C(=CC[C@@H]4[C@@]5(C)CC[C@H](O)C(C)(C)[C@H]5CC[C@]43C)[C@@H]12	56µM*	.	.	.	.	.
COc1ccc(-c2nc3scc(CCNS(=O)(=O)c4c(C)cc(C)cc4C)n3n2)cc1OC	.	6%	.	.	0%	-9%
N=C1/C(=C\c2ccc(OC(=O)c3ccccc3)cc2)C(=O)N=C2SC(N3CCOCC3)=NN12	8%	-20%	-5%	i	-26%	-7%
Cc1cccc(-c2nc(CS(=O)CC(=O)N3CC(C)CC(C)C3)c(C)o2)c1 (stereo unspecified)	-10%	-41%	-11%	i	-13%	0%
SMILES	ATXN2 expr inh	HepG2 tox	Nrf2 block	S2 tox	TGFb inhibitor	A549 tox
CC(C)c1ccc(/C=N/n2cnnc2)cc1	32%	-37%	0%	i	8%	-3%
COc1ccc(Cl)cc1N=C1NC(=O)CC(C(=O)Nc2ccccc2C(F)(F)F)S1 (stereo unspecified)	-10%	-2%	-18%	i	-2%	-5%
CC(=O)c1ccc(OCc2cc(C(=O)N(C)Cc3cc(C)no3)no2)cc1	36%	8%	?	i	21%	1%
Cc1ccc(C)c(S(=O)(=O)N2CCC3(CC2)OCCN3S(=O)(=O)c2cccs2)c1	-14%	-4%	?	i	-3%	-7%
CCOc1c2c(c(-c3ccc4c(c3)OCO4)c3cc(OC)c(OC)cc13)C(=O)OC2	.	-40%	1.8µM*	.	?	2.9µM*
COC(=O)c1c(C)[nH]c(C(=O)CSc2ncnc3sc(-c4ccccc4)cc23)c1C	-18%	4µM*	-17%	i	-13%	-6%
Cc1ccc2cc(C#N)c(SCc3nnc(-c4ccccc4[N+](=O)[O-])o3)nc2c1	-18%	-22%	-18%	i	-23%	2%
COc1ccc(OC)c(-c2cc(C(=O)Nc3ccc(F)cc3F)no2)c1	-30%	-5%	?	i	3%	-4%
O=[N+]([O-])c1ccc(O)c(N=Cc2sc3ccccc3c2O)c1	?	-4%	1%	28µM*	-18%	-17%
COc1ccc(OC)c(-c2nnc3n2N=C(c2ccc(OC)c(OC4CCCC4)c2)CS3)c1	?	-79%	18µM*	?	?	-18%
Cc1cccc(NS(=O)(=O)c2ccc3[nH]c4c(c3c2)CCCCCC4)c1	.	20µM*	.	.	10µM*	-17%
Cc1ccc(NS(=O)(=O)c2ccc3[nH]c4c(c3c2)CCCCCC4)cc1Cl	?	13µM*	?	?	11µM*	?
CCOC(=O)[C@]12Cc3c(cc(OC)c(OC)c3OC)[C@H]1N(Cc1ccccc1)C(=O)c1cc(OC)ccc12	20µM*	.	.	11µM*	.	.
COc1ccccc1Nc1nn2c(=O)c3ccc(C(=O)NCCC4=CCCCC4)cc3nc2s1	3.2µM*	5µM*	?	.	5µM*	?
Cc1cc(/N=C/C=C2\N(C)c3ccccc3C2(C)C)n(CCC#N)n1	?	-22%	?	.	-19%	15µM*
COCCN(Cc1cc2cc(C)c(C)cc2nc1Cl)C(=O)Nc1ccccc1	-3%	-17%	-32%	i	-1%	-26%
CC1CCCN(S(=O)(=O)c2ccc(C(=O)Nc3nnc(-c4ccccn4)o3)cc2)C1 (stereo unspecified)	.	-42%	13µM*	i	-25%	0%
COc1ccc(S(N)(=O)=O)cc1C(=O)OCC(=O)N1CC(=O)Nc2ccccc21	5%	11%	2%	i	9%	-2%
